# Measured values taken from PubChem BioAssay (NCI).
# The panel holds about 83,000 compounds, 20% with a hit somewhere; the sample as a whole holds those more often.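 Note: values are percent growth. 100 is the growth of untreated cells, values between 100 and 0 indicate rising inhibition; between -100 and 0 indicates cell death.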 A number with no mark means an inactive call. The source made the active and inactive calls. Rule for the calls: active = growth percent below 10; inactive = the rest.
# Tested on: TK-10 renal
# Test: NCI-60 one-dose screen, 48 h (100 = growth as untreated, 0 = no growth, -100 = all killed)
# Conditions: 10 µM unless noted
row,SMILES,growth
1,C=CC(=O)N1CCC(Oc2cc3c(Nc4ccc(Cl)c(Cl)c4F)ncnc3cc2OC)CC1,-7.41% (active)
2,FC(F)(F)c1ccc(CNc2ccc(Cc3c[nH]c4ncc(Cl)cc34)cn2)cn1,18.3%
3,O=S1(=O)OC(c2cc(Cl)c(O)c(Br)c2)(c2cc(Cl)c(O)c(Br)c2)c2ccccc21,93%
4,CC(C)(C)OC(=O)N1CCC(O)[C@@H](O[Si](c2ccccc2)(c2ccccc2)C(C)(C)C)[C@H]1/C=C/c1ccccc1 (stereo partly specified),66.1%
5,Cc1cn(-c2cc(NC(=O)c3ccc(C)c(Nc4nccc(-c5cccnc5)n4)c3)cc(C(F)(F)F)c2)cn1,75.1%
6,Cc1cnc(Nc2ccc(OCCN3CCCC3)cc2)nc1Nc1cccc(S(=O)(=O)NC(C)(C)C)c1,-40% (active)
7,Cc1cccc(C)c1N1C(c2ccccc2)=NNC12C=CC(=O)c1c(O)cccc12 (stereo unspecified),111%
8,C=CC(=O)Nc1cccc(Nc2nc(Nc3ccc(N4CCN(C(C)=O)CC4)cc3OC)ncc2C(F)(F)F)c1,-24.6% (active)
9,COc1ccc(/C(C)=C(\c2ccc(Cl)cc2)c2ccc(OCCN3CCCCCC3)cc2)cc1,73.8%
10,Cc1cc(C(=O)Nc2cc(Oc3ccc4nc(NC(=O)C5CC5)cn4n3)ccc2C)n(C)n1,27.4%
11,CO[C@H](C(=O)N[C@@H](CCCCNC(=O)OCc1ccccc1)C(=O)OC(C)(C)C)[C@@H]1Cc2cc3cc(OC4CC(OC5CC(O)C(O)C(C)O5)C(O)C(C)O4)c(C)c(O)c3c(O)c2C(=O)[C@H]1OC1CC(OC2CC(OC3CC(C)(O)C(O)C(C)O3)C(O)C(C)O2)C(O)C(C)O1 (stereo partly specified),-9.57% (active)
12,CCN(CCCOc1ccc2c(Nc3cc(CC(=O)Nc4cccc(F)c4)[nH]n3)ncnc2c1)CCOP(=O)(O)O,83.9%
13,CC/C=C\C[C@H]1C/C=C2/C(=O)C=C[C@@H]2C/C=C\CCCC(=O)O1,-38.3% (active)
14,Cc1cn(-c2cc(NC(=O)c3ccc(C)c(Nc4nccc(-c5cnccn5)n4)c3)cc(C(F)(F)F)c2)cn1,102%
15,COc1cc2ncnc3c2cc1OCCCCCN(C)Cc1ccc(Br)cc1N3,3.42% (active)
16,C[C@@]1(C(=O)Nc2ccc(F)nc2)CCCN1c1nc(Nc2cc(C3CC3)[nH]n2)c2cccn2n1,35.9%

row,SMILES,growth
1,C[C@]12O[C@H](C[C@]1(O)CO)n1c3ccccc3c3c4c(c5c6ccccc6n2c5c31)CNC4=O,-81.5% (active)
2,CCN1CCN(CCCN(C[C@H]2Cc3ccccc3CN2)[C@H]2CCCc3cccnc32)CC1,85.6%
3,COCc1c(-c2ccc(NC(=O)Nc3cc(C(F)(F)F)ccc3F)c(F)c2)c2c(N)ncnn2c1CN1CCOCC1,-43% (active)
4,COc1cc2cc(NCc3ccc(F)cc3)nc(C)c2cc1OC,46.7%
5,CC(=O)C1=C(C)NC(SCc2nnc(-c3ccc(C)cc3)o2)=NC1c1ccc(F)cc1 (stereo unspecified),85.6%
6,N#CC[C@H](C1CCCC1)n1cc(-c2ncnc3[nH]ccc23)cn1,41.5%
7,Cc1ccc(-[n+]2c3cc(N)c(C)cc3nc3cc(C)c(Nc4ccccc4)cc32)cc1,-18.4% (active)
8,COc1cc2cc(NCc3ccc(Cl)cc3)nc(C)c2cc1OC,44.9%
9,CC(=O)c1cnc2ccc(-c3cc(Cl)c(O)c(Cl)c3)nc2c1NC1CCC(CN(C)C)CC1 (stereo unspecified),-59.7% [2.5 µM] (active)
10,CCN(CC)c1cc2oc3cc(N)cc(=N)c-3nc2cc1C,13.2%
11,CO[C@H]1C[C@@H]2CC[C@@H](C)[C@@](O)(O2)C(=O)C(=O)N2CCCC[C@H]2C(=O)O[C@H]([C@H](C)C[C@@H]2CC[C@@H](O)[C@H](OC)C2)CC(=O)[C@H](C)/C=C(\C)[C@@H](O)[C@@H](OC)C(=O)[C@H](C)C[C@H](C)\C=C/C=C/C=C/1C,43.5%
12,COc1cccc(NC(=O)Nc2ccc(Nc3ncnc4sc5c(c34)CCN(C(=O)CCl)C5)cc2)c1,122%
13,CCN(CC)CCNC(=O)c1c(C)[nH]c(/C=C2\C(=O)Nc3ccc(F)cc32)c1C,27.1%
14,CO[C@@H](C)Cn1c(=O)n(C)c2cnc3ccc(-c4cncc(C(C)(C)O)c4)cc3c21,-49.6% (active)
15,Cc1c(N)ccc(-c2ccc(N)c(C)c2S(=O)(=O)O)c1S(=O)(=O)O,98.6%
